Test results from PubChem BioAssay (EPA / NIEHS).
Values joined by “and” are separate entries in the source; they are usually repeats but may differ in a detail not shown here. Identical values can stand only once. Results filed as inconclusive are left out. Active and inactive are the calls of the source. How the source made its calls: active means hit-call score of the fitted dose curve at least 0.9, where 1 is the maximum; inconclusive means response in the unintended direction; inactive means score below 0.9.

Target: Peroxisome proliferator-activated receptor gamma (Homo sapiens) (UniProt P37231)
Sequence (P37231 whole entry, looked up): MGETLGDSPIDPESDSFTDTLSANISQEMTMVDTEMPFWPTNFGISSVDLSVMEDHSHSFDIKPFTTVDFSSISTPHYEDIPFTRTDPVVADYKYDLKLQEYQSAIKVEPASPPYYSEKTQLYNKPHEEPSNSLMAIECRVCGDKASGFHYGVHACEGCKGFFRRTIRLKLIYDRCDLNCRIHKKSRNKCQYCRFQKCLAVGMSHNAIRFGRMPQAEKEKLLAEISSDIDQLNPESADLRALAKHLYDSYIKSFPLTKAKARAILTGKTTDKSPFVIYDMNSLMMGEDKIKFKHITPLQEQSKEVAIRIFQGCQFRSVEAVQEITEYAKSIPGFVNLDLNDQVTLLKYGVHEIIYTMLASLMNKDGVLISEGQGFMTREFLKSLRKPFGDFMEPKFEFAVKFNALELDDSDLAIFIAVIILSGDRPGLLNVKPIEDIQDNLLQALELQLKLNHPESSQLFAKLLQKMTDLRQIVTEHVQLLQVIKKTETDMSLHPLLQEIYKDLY
Experiment: OT_PPARg_PPARgSRC1_0480: Odyssey Thera (OT) 8-hour Protein-Complementation Assay for Peroxisome Proliferator-activated Receptor Gamma / SRC-1 Co-activator (AID 2283387);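 further: nuclear to cytoplasmic split Venus YFP fluorescence ratio reporting PPARg SRC-1 interaction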
How it was run: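 Split-YFP (IFP1/IFP2) PPARg/SRC-1 reporter, HEK293T, 37 °C, 5% CO2; 8 h compound; formaldehyde fix + Draq5; high-content imaging, N/C ratio, ≥350 cells/image, positive direction vs DMSO.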

Compound	outcome	AC50
[Cl-].[Cl-].[Hg+2]	inactive	
Cc1cccc(N)c1N		31.9 µM (active) and 66.9 µM (active)
Cc1cc(N=Nc2ccccc2C)ccc1N	inactive	
CCCCOC(=O)c1ccccc1C(=O)OCc1ccccc1	inactive	
CN(C)[C@@H]1C(=O)C(C(N)=O)=C(O)[C@@]2(O)C(=O)C3=C(O)c4c(O)cccc4[C@@](C)(O)[C@H]3C[C@@H]12	inactive	
CC(C)(C)C(O)(CCc1ccc(Cl)cc1)Cn1cncn1 (configuration not stated)	inactive	
O=[N+]([O-])C(Br)(CO)CO	inactive	
O=C(Oc1ccc(Br)cc1)N1CCN2CCC1CC2	inactive	
COC(=O)c1ccccc1N	inactive	
CC(C)(OOC(C)(C)c1ccccc1)c1ccccc1	inactive	
O=C(Nc1ccccc1)c1ccccc1I	inactive	
Cn1cc(-c2ccccc2)c(=O)c(-c2cccc(C(F)(F)F)c2)c1	inactive	
COP(=S)(OC)SCN1C(=O)c2ccccc2C1=O	inactive	
CCCCCCCCn1sccc1=O	inactive	
O=C(N[C@H](c1ccccc1)[C@@H]1CN2CCC1CC2)c1c(Cl)ccc(C(F)(F)F)c1Cl	inactive	
C=CCc1ccc2c(c1)OCO2	inactive	
Nc1ccc(Oc2ccc(N)cc2)cc1	inactive	
Nc1ccc(N=Nc2ccccc2)cc1	inactive	
Nc1ccc([N+](=O)[O-])cc1	inactive	
Nc1ccc(Cc2ccc(N)cc2)cc1	inactive	
CCOC(=O)[C@]1(c2ccccc2)Oc2ccccc2[C@@H]1N	inactive	
CCCCCCCCOC(=O)c1ccc(C(=O)OCCCCCCCC)c(C(=O)OCCCCCCCC)c1	inactive	
